The list is not random: actives were taken first. Their share in the collection is about 19%.
HT1080 IDH1KD tx – kills HT-1080 cells with IDH1 knockdown. HT-1080 IDH1 knockdown viability, ATP luminescence, 48 h. Potency, µM (series often up to 46.1 µM), for inactives: top-dose activity, negative = toxicity, actives largely listed as cytotoxic. 2% of 360,000 active. AID 686971;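 further: potency means the concentration at half of the fitted maximal effect; 0% = DMSO wells and -100% = cell-free medium wells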
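CellTiter-Glo luminescence after 48 h compound exposure at 37 degrees C of IDH1-knockdown HT-1080 cells in 5% FBS RPMI. %Activity scaled between DMSO wells and cell-free media wells, with curves fitted and assigned curve classes.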
HT1080NT lethal – kills 2HG-producing HT-1080-NT fibrosarcoma cells; 1.6% of 360,000 active; HT-1080-NT fibrosarcoma viability, CellTiter-Glo ATP luminescence, 48 h; Potency, µM (doses to about 46.1 µM), for the others: at the top dose activity, negative = less viability, hits mostly cytotoxic;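 further: NT is the 2HG producing partner of a matched IDH1 knockdown line; potency means the concentration at half of the fitted maximal effect; 0% = DMSO-treated cells and -100% = media-only wells without cells; nearly all actives have a fitted effect of over 55% in size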
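HT-1080-NT fibrosarcoma cells (2HG-overproducing), 750 cells/well in RPMI with 5% FBS, dosed after 2 h and incubated 48 h at 37C. CellTiter-Glo luminescence normalized to DMSO and no-cell wells; concentration-response curves fitted and classed.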
TDP1 cell noCPT – qHTS for Inhibitors of human tyrosyl-DNA phosphodiesterase 1 (TDP1): qHTS in cells in absence of CPT. DT40 Tdp1-/- hTDP1 cells, no CPT, ATP luminescence, 48 h. Potency, µM (titrated, usually from 46.2 µM), for inactives: top-dose activity change, negative = growth inhibition, hits mostly inhibitors. 15% of 420,000 active. AID 686978, 2013; further: potency means the concentration at half of the fitted maximal effect; nearly all actives have a fitted effect of over 55% in size
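Cells were dispensed at 400 per well, compounds added by pin tool, plates incubated ≥48 hr at 37 °C, then CellTiter-Glo added for 30 min at room temperature before luminescence reading. Line: DT40 Tdp1-/- complemented with hTDP1; camptothecin omitted.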
IL1B secr inh – inflammasome signaling inhibition, IL-1 beta readout; 4.7% of 360,000 active; AID 743279; activity change, % at 57.5 µM; THP-1 LPS/ATP IL-1B secretion, AlphaLISA, 16 h; hits give low values; in the data active means activity change below about -50%; inconclusive means mostly about -30% to -49%
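Secreted IL-1B measured by AlphaLISA bead assay after 16 h compound exposure of THP-1 cells; compounds (final up to 57.5 uM) added 1 h before LPS (250 ng/mL) and ATP (1.25 mM) stimulation; lower signal means less secretion.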
DT40 TDP1 CPT – DT40-hTDP1 cell growth loss with CPT. chicken DT40 Tdp1-/-;hTDP1 cells + 20 nM CPT, ATP luminescence, 48 h. 12% of 420,000 active. Potency, µM (doses to about 46.2 µM), for inactives: at the top dose activity change, negative = growth inhibition, hits mostly inhibitors. AID 686979; further: potency means the concentration at half of the fitted maximal effect; nearly all actives have a fitted effect of over 55% in size
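Chicken DT40 Tdp1-/- cells stably complemented with human TDP1 were seeded at 400 cells/well in medium containing 20 nM camptothecin, exposed to pin-transferred compounds, and grown at 37 °C for at least 48 hr. Viability was read as ATP luminescence.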
* marks the source's active call; other numbers are inactive results; ? = inconclusive; . = not tested or not shown; [ ] = remark or other dose. Unless noted, the call rests on the fitted dose curve; in most records, active means well fitted curve in the direction sought with a large enough effect; inconclusive means small, poorly fitted or top-dose-only effect, or another doubt; inactive means no such curve, though single readings can be large; an effect the other way counts as inactive or inconclusive. Unless noted, on the % scale 0 is the no-effect control and ±100 the full control effect.

SMILES | HT1080 IDH1KD tx | HT1080NT lethal | TDP1 cell noCPT | IL1B secr inh | DT40 TDP1 CPT
CCn1c(-c2cccc(OC)c2)nc2cc(NC(C)=O)cc(C(=O)N3CCC[C@H]3C(=O)OC)c21 | . | . | 4.9% | . | -1.9%
COc1ccc(Oc2nc(-c3ccccn3)nc3ccccc23)cc1 | ? | ? | 4.11µM* | -93.1* | 3.26µM*
COc1ccc(C(C)=O)cc1CSc1nnc(C)s1 | 4.2% | 6.3% | -8.4% | -4.5 | -16.6%
CCOC(=O)C1CCN(S(=O)(=O)c2ccc(CC)cc2)CC1 | 4.6% | -3.5% | ? | 21.4 | 20.6µM*
CSCC[C@H](NC(=O)[C@@H]1Cc2ccccc2CN1)C(=O)NC[C@H]1CC[C@H](C(=O)O)CC1 | 0.8% | -2.4% | 16.9% | 16.0 | 1.4%
CCOC(=O)C1=C(CN2CCC(C)CC2)NC(=O)NC1c1ccc(OC(C)C)cc1 (stereo not given) | . | . | ? | . | 23.1µM*
Cc1nc(NC(=O)C23CC4CC(CC(C4)C2)C3)sc1Cc1ccc2c(c1)OCO2 | -12.1% | -1.0% | 20.6µM* | 56.9 | ?
O=C(Cn1ncc2c1-c1ccccc1OC2)N1CCN(c2ccccc2)CC1 | . | . | 16.4µM* | . | -29.9%
CC(C)CN(CC(C)C)C(=O)CCCC(=O)N(CC(C)C)CC(C)C | -1.4% | 2.1% | 16.4µM* | -25.4 | ?
CCOC(=O)Cn1c(=O)c2c(nc(Br)n2Cc2ccccc2Cl)n(C)c1=O | -7.1% | -6.1% | 23.1µM* | -23.7 | 18.4µM*
CCN(CC)c1ccc2c(Cl)cc(=O)oc2c1 | -2.0% | 2.7% | -29.0% | -27.3 | 23.1µM*
Cc1ccc(S(=O)(=O)NC(Cc2ccccc2)C(=O)NN)cc1 (stereo not given) | 0.4% | 10.7% | -1.2% | 3.1 | 0.2%
Cc1ccc2c(c1)c1c(n2CC(O)CNC2CCCCC2)CCCC1 (stereo not given) | 16.4µM* | 20.6µM* | 14.6µM* | -111.9* | 23.1µM*
COc1ccc(NC(=O)c2ccc(-c3ccc(C)c4ccccc34)o2)cc1 | 5.9% | 9.8% | -1.6% | ? | ?
CC1CCN(c2ccc3nnc(CCC(=O)Nc4cccc(F)c4)n3n2)CC1 | 21.9% | -0.3% | ? | 0.0 | ?
CN(CC(=O)Nc1ccccc1Cl)C(=O)COC(=O)c1ccc(Cl)nc1 | 2.8% | -0.3% | -5.1% | 8.6 | -3.0%
Cc1ccc(C)c(C(=O)CN2C(=O)NC3(CCc4ccccc43)C2=O)c1 (stereo not given) | 2.9% | -5.5% | ? | 3.9 | ?
Cc1cc2nc(CCN(Cc3cccnc3)C(=S)Nc3ccccc3)[nH]c2cc1C | -23.7% | 0.0% | ? | -50.3* | -28.1%
COc1ccc(CN(C)C(=O)CCN(c2ccccc2)S(=O)(=O)c2ccc(C)cc2)c(OC)c1 | -0.3% | -10.7% | 23.1µM* | -6.0 | 20.6µM*
CC1=CC(C)(C(Cl)(Cl)Cl)C(C)=CC1=NO (stereo not given) | -7.1% | -22.2% | ? | -24.2 | -12.7%
Cc1nn(-c2ccccc2)nc1CNC(=O)C1CCC1 | 0.7% | -0.6% | -8.2% | 10.9 | -5.5%
CCN(CC)CCCC(C)Nc1cc(/C=C/c2ccccc2Cl)nc2cc(Cl)ccc12 (stereo not given) | . | . | 0.891µM* | . | 0.631µM*
CC(OC(=O)c1cccc(S(=O)(=O)Nc2cccc(C(F)(F)F)c2)c1)C(=O)Nc1ccc2c(c1)OCCO2 (stereo not given) | -9.3% | -15.4% | 16.4µM* | -3.7 | -21.7%
CCCCNC(=O)c1cn(C)c2ccc(S(=O)(=O)N3CC(C)CC(C)C3)cc2c1=O (stereo not given) | 1.5% | -0.8% | 11.0% | -6.8 | ?
C[C@H](CO)N1C[C@H](C)[C@@H](CN(C)C(=O)Nc2ccccc2)Oc2cc(Br)ccc2S1(=O)=O | -8.9% | -8.9% | ? | 0.1 | -28.3%
SMILES | HT1080 IDH1KD tx | HT1080NT lethal | TDP1 cell noCPT | IL1B secr inh | DT40 TDP1 CPT
COc1ccccc1NC(=S)N(Cc1cccnc1)Cc1ccccc1Cl | -8.2% | -3.6% | ? | -11.5 | -29.2%
CCn1c(SCC(N)=O)nnc1-c1cc2c(C)nn(-c3ccccc3)c2s1 | -0.5% | -4.2% | 29.1µM* | 15.7 | ?
Cc1ccc(CCN2CC(C(=O)NC3CCC(C)CC3)CC2=O)cc1 (stereo not given) | 3.9% | -0.9% | ? | 2.9 | -25.7%
Cc1cccc(-n2c(=O)c3ccccc3n(Cc3ccccc3C#N)c2=O)c1 | . | . | -9.2% | . | -28.3%
CC1=C(C(=O)N2CCOCC2)CC(CC(=O)NC(c2ccccc2)c2ccccc2)C(=O)N1Cc1ccc(F)cc1 (stereo not given) | 10.8% | 2.3% | ? | 12.3 | 0.4%
CCOc1ccccc1NC(=O)Cn1cc(C(=O)c2ccc(Cl)cc2)c(=O)c2ccc(C)nc21 | . | . | 14.6µM* | . | ?
CCC(=O)N1CCC1(C)C(=O)Nc1nccs1 (stereo not given) | 13.4% | 21.2% | ? | 43.4 | -5.6%
Cc1c(-c2ccccc2)oc2c(C(=O)N3CCN(c4ccccc4F)CC3)cccc2c1=O | 11.7% | 11.4% | 20.6µM* | 37.6 | 20.6µM*
COc1ccccc1N/C(N)=N/c1nc(CSc2ccc(C)cc2)cc(=O)[nH]1 | -22.8% | -11.5% | 7.31µM* | 87.2 | 18.4µM*
COc1ccc(NS(=O)(=O)c2cccs2)cc1S(=O)(=O)N1CCOCC1 | 16.6% | 5.7% | -4.4% | 16.0 | 12.8%
CCOc1ccc(N(C)S(=O)(=O)c2ccc(C)c(C(=O)NCCc3ccc(OC)cc3)c2)cc1 | -3.2% | -14.9% | ? | 16.3 | 23.1µM*
CCOC(=O)C1=CN(Cc2ccco2)S(=O)(=O)NC1c1ccc(F)c(Cl)c1 (stereo not given) | -0.9% | -4.2% | -9.0% | -1.1 | -27.9%
CC(C)NC(=O)Cn1c(=O)nc(-c2ccccc2F)c2cc(Cl)ccc21 | . | . | 7.31µM* | . | -65.3%
CC1CCN(C(=O)COc2cccc3c2CCN(Cc2ccccc2)C3=O)CC1 | -26.3% | -23.2% | ? | -29.1 | 22.4%
CCOC(=O)c1cnc2c(OC)cccc2c1Nc1ccc2c(c1)OCCO2 | 12.1% | 0.6% | ? | 5.1 | ?
COCCn1c(N)c(C(=O)NCC2CCCO2)c2nc3ccccc3nc21 (stereo not given) | -9.2% | -11.7% | ? | -18.4 | ?
O=C(NNc1nc(-c2ccccc2)cs1)c1ccco1 | -29.2% | ? | 16.4µM* | -13.9 | ?
COc1ccc(-c2cc3ccccc3nc2N)cc1OC | -1.5% | 0.5% | 20.6µM* | -0.3 | 18.4µM*
O=C(NNc1nc(-c2ccc(Cl)cc2)cs1)c1ccco1 | ? | -16.4% | 10.3µM* | -26.9 | 18.4µM*
Cc1coc2c(C)c3oc(=O)c(CCC(=O)NCCc4ccc(Cl)cc4)c(C)c3cc12 | . | . | 11.6µM* | . | ?
COc1ccc(NC(=O)Cn2cnc3c(nc4n3CCCCC4)c2=O)c(OC)c1 | . | . | -0.9% | . | -2.1%

Screening data as filed in PubChem.
